# Source: PubChem (several laboratories)
# ABHD5 PLIN5 PPI: blocks binding of human ABHD5 to perilipin-5; Q00G26+Q8WTS1; Split G. princeps luciferase complementation, luminescence, 4 h; inhibition, % at 4 µM; actives 0.78% (n = 360,000); AID 602281;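 active = inhibition above the mean inhibition across every tested compound plus 3 SD, cut at about 22% in these data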;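 note: 0% = DMSO only wells and the 100% control is not disclosed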
# H9c2 protect: protects H9c2 cardiomyocytes from peroxide injury; actives 0.63% (n = 360,000); H2O2 injury protection, ATPLite, 2 h; AID 588492; protection from H2O2 cell death, % at 20 µM;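 active = compounds giving at least 50% protection of heart cells from peroxide-induced death in the single-dose screen, raw or plate-pattern-corrected value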;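 note: 0% = DMSO wells with peroxide and 100% = DMSO wells without peroxide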
# Myeloid diff MLP: compounds promoting myeloid differentiation | ER-HoxA9 myeloid progenitors, lysozyme-GFP differentiation, flow cytometry | calls only at 10 µM | actives 1% (n = 360,000) | AID 624256;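 active = normalized GFP-positive differentiation at or above the plate's own cutoff, the solvent-only control mean plus 3 SD; inconclusive = no clear call, values can overlap the other calls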;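 note: cells exposed to compound for four days before flow analysis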
# DAGLB inhibitor: blocks human DAGLB lipase activity | Q8NCG7 | HEK293T DAGLB membrane lysate, EnzChek fluorogenic substrate | inhibition, % at 5.17 µM | actives 0.059% (n = 340,000) | AID 504411; in the data active = inhibition above about 34%;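 note: 0% = enzyme with vehicle and 100% = wells lacking enzyme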
# HGIII-sPLA2 inh: Inhibits HGIII-sPLA2 liposome hydrolysis, primary screen; AID 743126; inhibition, % at 12.2 µM; actives 0.56% (n = 370,000); QFRET BODIPY PC-A2 liposome hydrolysis, fluorescence;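 active = inhibition above mean plus 3 SD of compounds lying within the high and low control bounds, cut at about 19% in these data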;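 note: 0% = median of test compound wells and 100% = no enzyme DMSO wells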
# Rtt109 Vps75: C. albicans Rtt109 histone acetyltransferase inhibition; actives 0.16% (n = 330,000); inhibition, % at 34.9 µM; AID 540336; Q5AAJ8; purified Rtt109/Vps75, ThioGlo CoA-SH fluorescence, 4 h;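 active = inhibition of at least 50% in every replicate; inconclusive = best replicate reaches 50% inhibition but some replicates fall short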
# Target sequence (Q5AAJ8 whole entry, looked up): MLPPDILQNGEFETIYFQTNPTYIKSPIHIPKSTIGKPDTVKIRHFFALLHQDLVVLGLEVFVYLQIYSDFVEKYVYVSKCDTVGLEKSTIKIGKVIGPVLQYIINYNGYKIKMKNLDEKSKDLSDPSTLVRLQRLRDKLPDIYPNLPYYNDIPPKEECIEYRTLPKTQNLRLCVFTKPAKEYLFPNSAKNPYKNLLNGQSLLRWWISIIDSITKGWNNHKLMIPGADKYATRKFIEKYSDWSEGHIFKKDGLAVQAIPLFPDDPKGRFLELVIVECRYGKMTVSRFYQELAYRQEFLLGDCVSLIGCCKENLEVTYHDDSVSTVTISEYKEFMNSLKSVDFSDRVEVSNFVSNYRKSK
# hGIII sPLA2 conf: human GIII-sPLA2 inhibition, confirmation; AID 743280; recombinant hGIII-sPLA2, BODIPY PC-A2 QFRET fluorescence; inhibition, % at 12.2 µM; actives 34% (n = 2,000); shares compounds with HGIII-sPLA2 inh;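 active = mean inhibition across triplicates above the hit cutoff set in the earlier primary screen, cut at about 19% in these data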;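 note: 0% = enzyme with DMSO and 100% = DMSO wells lacking enzyme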
# 535nm interf: 535nm fluorescence interference, HGIII-sPLA2 counter-screen; shares compounds with HGIII-sPLA2 inh; BODIPY FL product fluorescence interference, QFRET; inhibition, % at 12.2 µM; actives 8.5% (n = 2,000); AID 743282;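 active = average inhibition above the solvent-only control mean plus 3 SD, cut at about 6% in these data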;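 note: 0% = DMSO with substrate plus product and 100% = DMSO with substrate alone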
# BODIPY interf DR: counter-screen for HGIII-sPLA2 inhibitors: 535nm fluorescence interference, dose response; 240 tested, under 10 active; shares compounds with HGIII-sPLA2 inh; AID 743455; BODIPY FL product fluorescence interference, cell-free; IC50, µM;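 active = IC50 at or below 10 µM; inactive = IC50 above 10 µM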
# An asterisk follows results filed as active; i = inactive; ? = inconclusive; · = no result shown. In the library only some 2.9% were active in any assay of this set; here they are far more common.
SMILES,ABHD5 PLIN5 PPI,H9c2 protect,Myeloid diff MLP,DAGLB inhibitor,HGIII-sPLA2 inh,Rtt109 Vps75,hGIII sPLA2 conf,535nm interf,others
CCCCn1c(SCC(=O)NCc2ccco2)nc2c1c(=O)n(C)c(=O)n2C,2,5,i,-2,3,-3,·,·,
CCCCOc1ccc(Br)cc1CSC(=N)N,0,-33,i,2,44*,-3,25*,-26,
COc1cc(-c2cnc3c(NC(C)=O)cc(-c4cccc(C(=O)NCCO)c4)cn23)cc(OC)c1OC,6,30,i,·,1,·,·,·,
COc1cccc(Nc2nc(C(N)CO)cs2)n1 (stereo unspecified),2,17,i,·,21*,·,12,-6,
COc1cc(-c2cnc3c(NC=O)cc(-c4ccccc4)cn23)cc(OC)c1OC,1,31,i,·,2,·,·,·,
COC(=O)CSc1nc(NC(C)C)nc(N(C)C)n1,0,-4,i,1,-4,-7,·,·,
CCCNC(=O)c1ccc2c(=O)c(O)c(-c3cccc(Br)c3)[nH]c2c1,5,54*,i,10,20*,-48,10,-3,
CCN(CCCCCN(C)C)Cc1cc2ccccc2o1,1,5,i,1,21*,-4,-2,-19,
N#Cc1c[nH]n2c(=O)c3c(nc12)CCC3,5,3,i,-4,-1,1,·,·,
O=C(OC[C@@H]1CCCN2CCCC[C@H]12)c1cc2ccccc2oc1=O,-4,6,i,-2,20*,6,2,-7,
CCOC(=O)C(Oc1ccc2c(-c3ccc(OC)cc3)cc(=O)oc2c1C)c1ccccc1 (stereo unspecified),-3,2,i,-9,2,-4,·,·,
COc1ccc(/C=C2/SC(=S)N(Cc3ccccc3)C2=O)cc1O,5,-13,i,-3,-3,8,·,·,
Cc1ccc(O)c(C(=O)CC(=O)c2ccccc2Cl)c1,-3,11,i,-6,-10,-10,·,·,
COc1ccc(-n2c(SCC(=O)NNC(=S)Nc3ccccc3)nc3ccccc3c2=O)cc1,·,·,·,·,36*,·,39*,4,BODIPY interf DR=>122
CC1Cc2ccccc2N1C(=O)c1cccnc1 (stereo unspecified),-1,-7,i,-2,-2,-8,·,·,
CCn1c(=O)c(C(=O)NNC(=O)c2ccccc2F)c(O)c2ccccc21,5,0,?,12,7,7,·,·,
O=C(Nc1ccc(Cl)c(Cl)c1)c1ccccc1,-1,-12,i,-4,-2,-8,·,·,
CCOC(=O)c1sc(NC(=S)NC(=O)c2ccc(OC)cc2)nc1C,-5,1,i,1,3,7,·,·,
O=C(NC1CCCC1)C(c1ccncc1)N(C(=O)c1csnn1)c1ccccc1F (stereo unspecified),-4,1,i,0,7,-4,·,·,
COc1ccccc1-n1c(SCC(=O)Nc2ccc3c(c2)OCO3)nc2c(c1=O)SCC2,5,2,i,2,2,-5,·,·,
COc1ccc(OC)c(NC(=O)COC(=O)CCCN=C2NS(=O)(=O)c3ccccc32)c1,5,2,i,0,20*,-2,6,-13,
O=C(CCc1ccccc1)NC(c1cccs1)c1cc(Cl)c2cccnc2c1O (stereo unspecified),5,48,?,4,23*,-1,15,4,
CC(=O)Nc1ccc(C(=O)N2CCN(S(=O)(=O)c3ccc4c(c3)OCCCO4)CC2)cc1,9,2,i,-8,2,5,·,·,
O=C(NNC(=O)c1ccccc1O)c1ccc(Cl)c(S(=O)(=O)N2CCCCC2)c1,11,30,i,5,20*,0,6,1,
CN(Cc1nc2ccccc2c(=O)[nH]1)C(=O)c1ccc(NC(=O)CSc2nnnn2C)cc1,-1,16,i,-1,4,-6,·,·,
SMILES,ABHD5 PLIN5 PPI,H9c2 protect,Myeloid diff MLP,DAGLB inhibitor,HGIII-sPLA2 inh,Rtt109 Vps75,hGIII sPLA2 conf,535nm interf,others
CC1(C)CC(NC(=O)C(c2ccccc2)c2ccccc2)CC(C)(C)N1,2,-2,i,-1,2,-2,·,·,
COCCn1c(C)cc(C(=O)COC(=O)c2cncc(Br)c2)c1C,-8,-4,i,1,21*,·,6,-8,
O=C(CN(C(=O)c1ccc(Cl)cc1)C1CCCCC1)Nc1ccc(Cl)c([N+](=O)[O-])c1,-3,-25,i,-1,20*,16,-7,-16,
CCc1n[nH]c(=S)n1/N=C/c1cc(Br)c(OC)cc1OC,-4,1,i,-1,22*,0,19*,5,
COc1ccc(OC)c(C2/C(=C(/O)c3ccccc3)C(=O)C(=O)N2Cc2ccco2)c1 (stereo unspecified),5,-6,i,0,-1,25,·,·,
COc1ccc(/C=C/c2nc3ccccc3n2Cc2ccc(OC)c(OC)c2)cc1,12,-13,i,-4,-10,6,·,·,
O=C(NC(=S)N(CC1CCC1)CC1CCCO1)c1cccc([N+](=O)[O-])c1 (stereo unspecified),-1,12,i,0,20*,0,20*,-3,
Cc1cc(/C=C2/NC(=O)NC2=O)c(C)n1-c1ccc(N2CCOCC2)cc1,6,5,i,0,-8,8,·,·,
COc1ccc(-n2c(-c3ccc(Cl)cc3)c[nH]c2=S)cc1,-11,-7,i,-1,22*,3,29*,2,
Cc1ccc(Nc2n[nH]c(=S)s2)c(C)c1,-19,-5,i,1,20*,·,30*,2,BODIPY interf DR=>122
COc1ccc(/C=N/NC(=O)c2cc(O)c(O)c(O)c2)cc1Cn1cc([N+](=O)[O-])cn1,8,-4,i,5,21*,9,27*,-10,
N#CC12C(=O)NC(=O)C1(C#N)C21CCCC1 (stereo unspecified),-2,3,i,0,22*,-3,-3,-6,
Cc1c(Cl)c(C(=O)NNC(=S)Nc2ccccc2)nn1C,-4,-5,i,-1,29*,-5,46*,0,BODIPY interf DR=>122
O=C1c2ccccc2NC(c2cccc([N+](=O)[O-])c2)N1O (stereo unspecified),5,25,i,4,-9,6,·,·,
CCCOc1ccc(C2=NNC(=O)CC2)cc1,-4,2,i,0,0,37,·,·,
Cc1ccc(NC(=O)COC(=O)c2cc(Cl)ccc2[N+](=O)[O-])c(C)c1,0,2,i,-4,20*,-12,2,-6,
CN(C)c1ccc(N=Cc2nc(-c3ccccc3)oc2OC(=O)c2cccc(Cl)c2)cc1,0,-18,i,-1,22*,3,8,-4,
